# In ChEMBL document CHEMBL3433997, “St. Jude Leishmania screening dataset” (2016):
# Experiments:
# Format in all cases: functional
# [1] = molecular target: Solute carrier family 2, facilitated glucose transporter member 1 (Homo sapiens) (UniProt P11166); test: ST_JUDE_LEISH: Cytotoxicity at 2uM final concentration against transgenic Leishmania Mexicana promastigotes LmGLUT1 that are glucose transport deficient and complemented with the human glucose transporter GLUT1. Activity is measured by DNA content using SYBR green in vitro
# Chain of Solute carrier family 2, facilitated glucose transporter member 1 (Homo sapiens) (P11166 whole entry): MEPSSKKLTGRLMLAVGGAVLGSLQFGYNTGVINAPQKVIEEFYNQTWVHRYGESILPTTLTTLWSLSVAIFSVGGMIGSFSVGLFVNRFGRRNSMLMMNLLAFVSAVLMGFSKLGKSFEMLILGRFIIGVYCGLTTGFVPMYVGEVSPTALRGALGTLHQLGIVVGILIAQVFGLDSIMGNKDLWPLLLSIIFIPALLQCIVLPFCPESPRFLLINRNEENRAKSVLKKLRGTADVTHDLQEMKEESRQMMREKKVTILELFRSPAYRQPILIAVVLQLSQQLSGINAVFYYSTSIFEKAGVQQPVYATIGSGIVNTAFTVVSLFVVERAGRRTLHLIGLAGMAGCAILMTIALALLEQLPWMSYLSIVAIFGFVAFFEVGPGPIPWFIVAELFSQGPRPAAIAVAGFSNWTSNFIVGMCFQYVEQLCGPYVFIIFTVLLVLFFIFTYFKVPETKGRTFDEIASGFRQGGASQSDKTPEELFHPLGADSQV
# [2] = molecular target: Hexose transporter 1 (Plasmodium falciparum) (UniProt O97467); test: ST_JUDE_LEISH: Cytotoxicity at 2uM final concentration against transgenic Leishmania Mexicana promastigotes LmPfHT that are glucose transport deficient and complemented with the Plasmodium falciparum hexose transporter. Activity is measured by DNA content using SYBR green in vitro
# [3] = molecular target: Glucose transporter (Leishmania mexicana) (UniProt O61059); test: ST_JUDE_LEISH: Cytotoxicity at 2uM final concentration against transgenic Leishmania Mexicana promastigotes LmGT2 that are glucose transport deficient and complemented with the L. Mexicana glucose transporter 2. Activity is measured by DNA content using SYBR green in vitro
Compound,inhibition [1],inhibition [2],inhibition [3]
CCOC(=O)c1cn(CC)c2cc(N3CCCCCC3)c(F)cc2c1=O,10.3%,4.48%,3.87%
N#Cc1ccc(N2CCN(Cc3cccc(-c4cccc(-c5nc6cc(F)ccc6[nH]5)c4)c3)CC2)nc1,3.5%,5.99%,3.65%
Cc1[nH]c(C)c(-c2ccc(CCc3ccc(C(F)(F)F)cc3)nc2)c(=O)c1Cl,2.59%,3.29%,0.56%
Cc1cc(N)nc2ccc(-c3ccc(CN)cc3)cc12,9.09%,6.77%,4.15%
CC(C)CCN1CCCN(Cc2ccc(C(=O)Nc3ccc(Cl)cc3)cc2)CC1,11.1%,11.3%,11.6%
CN1CCC(NCc2cccc(-c3ccc(S(=O)(=O)NCc4ccccc4)cc3)c2)CC1,8.1%,7.9%,10.3%
COC(=O)c1noc(C)c1I,0.86%,0.08%,0.59%
N#Cc1cccc(Nc2nccc(NCC(O)c3ccccc3C(F)(F)F)n2)c1 (configuration not stated),9.64%,7.25%,3.83%
CC(C)Sc1nc2c(c(=O)n1CCc1ccccc1)C1(CCCCC1)Cc1ccccc1-2,-1.26%,-1.14%,-0.83%
CN(C)C(=O)CN1CCN(c2ncnc(N3CCc4c([nH]c5ccccc45)[C@@H]3c3ccc4c(c3)CCO4)n2)CC1,4.28%,1.61%,-0.47%
Cc1cccc(-c2cccc(CNc3nc(NCCc4ccc(O)cc4)nc(N4CCNCC4)n3)c2)c1,2.88%,3.88%,2.83%
CN(C)c1cccc2c1nc(-c1ccco1)n2CCNCc1ccccc1,-0.08%,1.58%,-0.13%
C=CCN1C(=O)C(C(C)=O)=C(O)C1c1ccccc1 (configuration not stated),-0.92%,-4.02%,0.66%
CCc1c(CCNCC/C=C/CCNCCc2ccc(OC)c(OC)c2CC)ccc(OC)c1OC,0.84%,1.33%,-1.26%
FC(F)(F)COc1c(CNCCCCCCNCc2ccc3ccccc3c2OCC(F)(F)F)ccc2ccccc12,87.7%,95.5%,104%
COc1ccc2nccc([C@@H](O)CN3CCC(NC(=O)c4[nH]c5ccccc5c4-c4ccccc4)CC3)c2c1,28.3%,49.7%,12.8%
Cc1nc(N)nc(N)c1CCCOc1ccccc1Br,5.7%,8.36%,2.57%
COC(=O)c1ccc2nc(-c3ccc(/C=C/C(=O)NCc4ccc(Cl)c(Cl)c4)cc3)[nH]c2c1,3.11%,0.43%,4.71%
COc1ccc(NC(=O)Nc2cccc(-c3cccc(-c4nc5cc(F)ccc5[nH]4)c3)c2)cc1,1.35%,1.38%,0.62%
COCCNCc1ccc(-c2cccc(CNC3CCN(Cc4ccccc4)CC3)c2)cc1,4%,3.16%,4.77%
COC(=O)C(c1ccc(NC(=O)[C@H](CC(C)C)NC(=O)OC(C)(C)C)cc1)c1ccc(NC(=O)[C@H](CC(C)C)NC(=O)OC(C)(C)C)cc1,-0.28%,0.91%,0.27%
O=C(NCCc1ccccc1)N(Cc1cccc(-c2ccc(CNCCc3ccccc3)cc2)c1)C1CCN(Cc2ccccc2)CC1,0.95%,-0.75%,0.12%
CCCCCc1cc(O)c2c(c1)OC(C)(C)C=C2C1=CCN(Cc2ccsc2)CC1,2.33%,2.79%,2.52%
COc1ccc2ncc(F)c(NC(=O)C3CCC(NCc4cc5cc(F)cc(F)c5[nH]4)CC3)c2n1 (configuration not stated),68.5%,78.5%,82.5%

Compound,inhibition [1],inhibition [2],inhibition [3]
Cc1ccc(NC(=O)N2CCN(CCCCCNC(=O)/C=C/c3ccc(Cl)c(Cl)c3)CC2)cc1C,8.95%,7.71%,6.33%
C[C@@H](CNc1ccnc(Nc2ccc3[nH]c(=O)[nH]c3c2)n1)c1ccccc1,-3.02%,-0.02%,-0.41%
O=C(Cc1c[nH]cn1)Nc1cccc(-c2cccc(-c3nc4ccccc4[nH]3)c2)c1,9.66%,12.8%,7.58%
Cc1ccc(Cn2cnc3cc(C(=O)Nc4ccc(-c5cccc(CN(C)C)c5)cc4)ccc3c2=O)o1,75.5%,59%,51.1%
CN(C)c1cc(NC(=O)Nc2ccccc2)c2ccccc2n1,2.21%,5.06%,2.82%
Cc1c(Cn2ncc(N3CC(C)NC(C)C3)c(Cl)c2=O)cccc1NC(=O)Nc1ccc(-c2ccccc2)cc1 (configuration not stated),4.08%,3.21%,5.17%
Cc1ccc(NC(=O)Nc2ccc(Br)cc2)cc1OCCN(C)C,5.98%,3.65%,2.82%
Nc1cc(-c2ccc3ccccc3c2)nc2ccccc12,31.2%,26.8%,13.7%
Cc1cc(Nc2cccc(Cl)c2)nc2ccc(NC(=O)c3ccc(=O)[nH]c3)cc12,2.59%,3.49%,3.64%
CC(=O)c1ccc(-c2ccc(C(=O)NCCCCN3CCC(c4ccc5c(c4O)CCCC5)CC3)cc2)cc1,3.01%,3.4%,1.3%
CCOc1ccc(-c2n[nH]c(C(F)(F)F)c2-c2ccccc2OC)c(O)c1,2.44%,1.89%,1.29%
CN(C)c1ccc(CN2CCCC(CNC(=O)c3ccc(-c4cccc(C(F)(F)F)c4)s3)C2)cc1 (configuration not stated),1.33%,1.64%,-0.14%
Cc1cc(F)ccc1C1CCN(CCCCNC(=O)c2ccc(NC(=O)c3ccc(Cl)cc3)cc2)CC1,1.66%,0.36%,0.87%
Cc1ccc(NC(=O)Nc2ccccc2F)cc1-c1ccc(C(=O)Nc2ccncc2)cc1,1.42%,1.06%,0.59%
FC(F)(F)Oc1ccc(-c2cnc3ccc(NCc4ccncc4)nn23)cc1,2.41%,3.58%,-1.87%
CC(C)Cn1cc2c(ccc3nc(N)nc(N)c32)n1,1.25%,0.94%,0.32%
CCCCCCc1cc2cc(-c3nc(-c4ccc(OC)cc4)cs3)c(=O)oc2cc1O,,,-8.01%
COc1c(C2CCN(CCCCNC(=O)c3cc(-c4ccc(C#N)cc4)n[nH]3)CC2)ccc2c1CCCC2,-0.72%,0.62%,1.75%
O=C(Nc1ccc(-c2oc(C(=O)NCCc3cccc(Cl)c3)cc2-c2ccncc2)cc1)Nc1cccc(Cl)c1,0.9%,1.65%,2.92%
CCCN(CCC)S(=O)(=O)c1ccc(C(=O)Nc2nc3ccc(-c4cc(=O)[nH]c(Nc5ccccc5Cl)n4)cc3[nH]2)cc1,4.09%,5.1%,4.26%
CN1CCN(c2ccnc3ccc(NC(=O)Nc4ccc(-c5ccncc5)c(C(F)(F)F)c4)cc23)CC1,11.3%,9.91%,10.6%
O=C(Nc1ccc(Cl)cc1)Nc1nc2cc([N+](=O)[O-])ccc2[nH]1,0.18%,0.01%,0.02%
c1ccc2c(CNCCCCCCNCc3c(OCC4CC4)ccc4ccccc34)c(OCC3CC3)ccc2c1,51.5%,69.8%,37.4%
CN(C)CCCn1cncc1-c1ccc2ncnc(Nc3ccc4c(cnn4Cc4ccccc4)c3)c2c1,1.25%,1.38%,1.35%

Compound,inhibition [1],inhibition [2],inhibition [3]
COC(=O)c1cccc(CNCc2cccc(-c3cccc(-c4nc5cccc(C)c5[nH]4)c3)c2)c1,9.22%,8.21%,6.67%
COc1ccc(CCCN2C(=O)C(c3ccccc3)(c3ccccc3)N=C2N)cc1,-1.19%,-0.94%,-1.7%
Cc1nc(-c2cccc(Nc3nccc(NCC(O)c4cccc(C(F)(F)F)c4)n3)c2)cs1 (configuration not stated),1.56%,0.83%,-0.26%
COc1cccc(C(=O)NCc2cccs2)c1OCc1ccccc1,1.77%,0.89%,1.15%
Cc1cnc(CN(Cc2ccc(-c3ccc(CNCCc4ccc(S(C)(=O)=O)cc4)cn3)cc2)C(=O)c2ccc([N+](=O)[O-])c(C)c2)cn1,1.89%,3.15%,1.98%
CCN(CCCN1CCCCC1)c1cc(C)nc(Nc2ccc(C(C)C)cc2)n1,-0.68%,1.56%,2.4%
CC(C)c1ccc(-c2nc3cc(Cl)cnc3[nH]2)cc1,3.03%,3.85%,4.06%
OC1CCCN(Cc2cccc(-c3ccc(-c4nc5cc(C(F)(F)F)ccc5[nH]4)cc3)c2)C1 (configuration not stated),2.67%,2.8%,3.54%
CCCCCCc1ncc(-c2cc3cc(O)c(-c4ccccc4)cc3oc2=O)s1,,,-5.92%
NC1CCN(CCNCc2cccc(-c3ccc(-c4nc5cc(C(F)(F)F)ccc5[nH]4)cc3)c2)C1 (configuration not stated),2.65%,1.4%,2.67%
CC1(C)NC(N)=NC(=N)N1OCCOc1ccc2ccccc2c1,0.95%,-0.86%,1.3%
COc1ccc2nccc([C@@H](O)CN3CCC(NC(=O)/C=C/c4cc(F)cc(Br)c4)CC3)c2c1,6.91%,4.62%,-0.22%
CCCCCCCN1CCC(CC(=O)Nc2ccnc3ccc(OC)cc23)CC1,11.3%,9.11%,6.34%
CCC(CSC1CCCCC1)N(C)CCN(C)C(CC)CSC1CCCCC1 (configuration not stated),7.39%,36.7%,4.54%
CCCCOc1cc(C)nc2ccc(NC(=O)COCC(=O)Nc3ccc4nc(C)cc(OCCCC)c4c3)cc12,14.9%,13.7%,11.2%
CN1CCCN(c2ccnc3cc4c(cc23)N(C(=O)c2ccccc2Cl)CC4)CC1,-0.76%,0.96%,-0.18%
C=CCOC(=O)N1CCC(CNCc2ccc(-c3cccc(-c4nc5cc(F)ccc5[nH]4)c3)cc2)C1 (configuration not stated),1.77%,2.36%,3.88%
Cn1nc(C(=O)N2CCC(c3[nH]ncc3Cc3ccccc3)CC2)c2ccccc2c1=O,0.16%,2.06%,2.12%
CCc1c(C(=O)NC2CCC(N3CCC(c4ccccc4C)CC3)CC2)[nH]c2ccc(OC)cc12 (configuration not stated),0.2%,-0.58%,-0.08%
O=C(NCCCCCN1CCC(c2c[nH]c3ccccc23)CC1)Nc1ccc(Cl)cc1Cl,2.57%,2.01%,2.92%
Cn1cnc2c(Nc3ccncc3)nc(-c3ccc4ccccc4c3)nc21,-0.3%,0.97%,-0.56%
O=C(Nc1ccc(SC(F)(F)F)cc1)Nc1ccnc2ccccc12,-1.32%,-0.22%,-2.28%
CC(C)(C)Nc1cc(C2CC2)nc(-c2ccccn2)n1,2.01%,4.26%,3.05%
O=C(/C=C/c1ccc(Cl)c(Cl)c1)NCCCCCN1CCCC(CNC(=O)c2sc3ccccc3c2Cl)C1 (configuration not stated),-1.59%,-2.38%,1.79%
